The sample as a whole holds a higher share of hits than the screen did.
VACV Venus inh – inhibitors of vaccinia virus (Venus reporter) | AID 720580 | hit rate 0.46% among 330,000 | Potency, µM (highest dose often 36.5 µM), inactives show at the top dose activity change, negative = inhibition, hits mostly inhibitors | Vaccinia virus Venus reporter expression, fluorescence; calls by dose curve; tested in A549 cells; also: potency is read from the fitted curve at half-maximal effect; % is scaled to controls: 0 for no effect and ±100 for the full control effect; nearly all actives have a fitted effect of over 30% in size
Cycloheximide cs – affects cycloheximide protein synthesis inhibition readout, counter-screen; cell reporter, cycloheximide protein synthesis inhibition counterscreen; max response, %; hit rate 12% among 300,000; AID 2314; in the data active = max response mostly above about 13%, no sharp cut-off; inactive = mostly below about 14%; also: read at 38.3 µM for the half of the compounds with a filed dose; 0% is about no effect
Shiga toxin inh – Shiga toxin inhibition; Vero cells, Shiga toxin protein synthesis inhibition reporter; inhibition, % at 38.7 µM; hit rate 9.2% among 290,000; AID 2315; in the data active = inhibition mostly above about 28%, no sharp cut-off; inactive = mostly below about 43%; also: 0% is about no effect
Marburg entry inh – blocks Marburg virus binding to or entry into cells; AID 540276; Potency, µM (titrated, usually from 37.8 µM), inactives show top-dose activity change, negative = inhibition, most hits filed as inhibitors; Marburg virus pseudotyped entry inhibition, cell reporter; hit rate 1.8% among 300,000; calls by dose curve; tested in HEK293 cells; also: potency is read from the fitted curve at half-maximal effect; % is scaled to controls: 0 for no effect and ±100 for the full control effect
LASV entry inh – Lassa virus entry inhibition. Lassa virus pseudotype entry inhibition, cell reporter. hit rate 1.2% among 300,000. Potency, µM (top dose mostly 37.9 µM), without a hit: top-dose activity change, negative = inhibition, most hits filed as inhibitors; calls by dose curve; tested in HEK293 cells; also: potency is read from the fitted curve at half-maximal effect; % is scaled to controls: 0 for no effect and ±100 for the full control effect; nearly all actives have a fitted effect of over 50% in size
VACV mCherry inh – vaccinia inhibition (mCherry reporter); Vaccinia virus mCherry reporter infection, fluorescence; Potency, µM (highest dose often 36.5 µM), for the others: top-dose activity change, negative = inhibition, actives largely listed as inhibitors; hit rate 0.63% among 310,000; AID 720579; calls by dose curve; tested in A549 cells; also: potency is read from the fitted curve at half-maximal effect; % is scaled to controls: 0 for no effect and ±100 for the full control effect; nearly all actives have a fitted effect of over 35% in size
Numbers without * were called inactive; i = inactive; ? = inconclusive; · = no result given; + = active, no number; [ ] = dose if it differs, or a comment.

SMILES	VACV Venus inh	Cycloheximide cs	Shiga toxin inh	Marburg entry inh	LASV entry inh	VACV mCherry inh
COCCn1ccc2c(OCC(=O)NCc3ccc(F)cc3)cccc2c1=O	-5%	·	·	·	?	-9%
Cc1ccc(N2CCN(c3ccc(NCc4nc5ccccc5n4C)cc3)CC2)cc1	-7%	1	25	20%	-2%	-7%
CCc1ccccc1NC(=O)N1CCc2ccccc2C1	·	15	13	·	·	·
CC(C)c1ccc(CNc2ccc3c(c2)ncn3C)cc1	·	60*	104*	·	·	·
COc1ccc(-n2nc3cc(C)c(N)c(Br)c3n2)cc1	-5%	63*	128*	?	-22%	i
COc1cccc(NC(=O)[C@H](Cc2ccccc2)NC(=O)[C@@H]2Cc3ccccc3CN2)c1	·	26*	41	·	·	·
CC(=O)Nc1ccc(C)cc1	-10%	·	·	·	·	-9%
CCN(CC)c1ccc(NC(=O)CN2CCN(S(=O)(=O)c3ccc(C(C)C)cc3)CC2)cc1	-26%	·	·	·	?	?
[O-][n+]1ccccc1SC/C=C/c1ccccc1	3%	25*	96*	?	-8%	i
Cc1ccc(NC2=CC(=O)CC(C)(C)C2)cc1F	·	-1	-2	-5%	·	·
C[C@@H](C(=O)N=c1sc2ccccc2n1C)N1C(=O)C2CC=CCC2C1=O (some centres not stated)	9%	·	·	-13%[46.1 µM]	?	-10%
CCOc1ccc(CCNC(=O)Cn2nnc(-c3ccccc3Cl)n2)cc1OCC	-9%	·	·	-14%[46.1 µM]	4%[46.1 µM]	-4%
CSc1ccccc1OCc1cc(C(=O)N2CCCC2c2nonc2C)no1 (configuration not stated)	-24%	48*	91*	-15%[46.1 µM]	-1%[46.1 µM]	-11%
O=C(N/N=C/C(Br)=C/c1ccccc1)c1ccc([N+](=O)[O-])cc1	·	11	4	·	·	·
O=C1C=CC(=O)N1c1ccccc1N1C(=O)C=CC1=O	?	·	·	?	11µM*	-5%
Cc1nc2nc(-c3cccs3)cn2nc1C	·	31*	54	?	10µM*	·
O=C(Nc1ccc(NC(=O)c2ccccc2Br)cc1)c1ccccc1	·	16	15	·	·	·
O=C(Nc1cccc(Cl)c1)Nc1cccc(C(=O)O)c1	16%	35*	76*	?	?	i
COc1cccc(Nc2nc(C)nc3c2oc2ccccc23)c1	-18%	11	31	?	25%[46.1 µM]	i
O=C(COC(=O)c1ccc(F)c(S(=O)(=O)N2CCOCC2)c1)NCc1ccc(F)cc1	-7%	·	·	?	-8%	i
CCOC(=O)C1(Cc2cccc(OC)c2)CCCN(C(=O)c2cc(C)[nH]n2)C1 (configuration not stated)	3%	-5	-14	?	?	-1%
O=C(COc1ccc(Br)cc1Br)NC(=S)N1CCCc2ccccc21	-1%	48*	54	18%	?	-15%
Cc1ccc(/C=C/c2nc3ccccc3n2S(=O)(=O)c2cccc(Cl)c2)cc1	-14%	·	·	·	?	-8%
c1ccc(-c2csc(N3CCOCC3)n2)cc1	·	30*	111*	8%	?	·
COc1ccc(-c2ccc(C#N)c(SCC(=O)NCc3ccco3)n2)cc1OC	-9%[7.34 µM]	3	-6	?	?	-3%[7.34 µM]
SMILES	VACV Venus inh	Cycloheximide cs	Shiga toxin inh	Marburg entry inh	LASV entry inh	VACV mCherry inh
Cc1ccc(N(CC(=O)NCCc2ccc(F)cc2)S(=O)(=O)c2ccc(Cl)c([N+](=O)[O-])c2)c(C)c1	·	-8	-10	?	23µM*	·
Cc1nc(-c2nc(-c3c(C(=O)NNC(=O)c4ccc(Cl)cc4)noc3C)cs2)cs1	-17%	0	17	?	-1%	-28%
COc1ccc2c(c1OC)C(=O)N(c1cccc(C)c1)C2=O	-13%	43*	56	10%	17%	-22%
O=C(CSc1ccc2nc(-c3ccccc3)cn2n1)NCC1CCCO1 (configuration not stated)	·	23*	70*	·	·	·
Cc1ccc(OCCOc2cccc(C=C3C(=O)NC(=O)NC3=O)c2)cc1	-8%	62*	93*	·	·	i
COc1ccc(N(CC(=O)NCc2ccco2)S(=O)(=O)c2ccc(C)cc2)cc1OC	-13%	7	3	?	-4%	-14%
O=c1sc(/C=N/Nc2ccccc2)c(Cl)n1Cc1ccccc1	7%	33*	+	?	-5%	-15%
O=C(NCCCN1CCCC1=O)Nc1ccc(F)c(Cl)c1	-7%	47*	47	3%	22%	-8%
COC(CNC(=O)c1ccc2c3c(onc13)-c1ccccc1C2=O)OC	110%	35*	75*	?	?	i
CCC(=O)Nc1cccc(NC(=S)NC(=O)c2cccc(C)c2)c1	-21%	60*	114*	?	?	-8%
Cc1ccc2c(/C=C/c3c[nH]c4ccccc34)ccnc2c1C	18%	·	·	·	·	-15%
CCOc1ccc(-c2nnc(NC(=O)Cc3ccc(OC)cc3)o2)cc1	-5%	25	26	-2%[46.1 µM]	·	-9%
O=C(CCl)Nc1ccc2c(c1)OCO2	-19%	34*	26	?	?	-20%
O=C1Nc2ccccc2/C1=N\N=C\c1ccc(O)c(O)c1	-17%	9	5	-3%	?	-8%
CCOC(=O)c1ccc(NC(=S)Nc2ccccn2)cc1	-25%	27*	40*	?	?	-23%
COc1ccccc1CC(=O)Nc1cc(C)ccn1	·	45*	103*	·	·	·
CC(C)=NNc1ncnc2nc[nH]c12	-24%	·	·	2%	-18%	-9%
COc1cccc(-c2cc3nc(C)c(C)c(N4CCN(C(=O)c5ccoc5)CC4)n3n2)c1	?	·	·	·	·	-17%
O=C(N[C@@H]1c2ccccc2C2(CCN(Cc3c(O)ccc4ccccc34)CC2)[C@H]1O)c1ccccc1	0%	·	·	·	·	-6%
C(/C=C/c1ccco1)=N/N1CCN(c2ccccc2)CC1	16%	34*	106*	-27%	?	·
Oc1cccc(-c2nc3c4c(ncn3n2)-c2ccccc2CC42CCCC2)c1	18µM*	-3	-16	23µM*	-17%[14.3 µM]	13µM*
COc1ccccc1C(=O)NCCC(=O)N1CCN(c2ccccc2O)CC1	-21%	·	·	14%	-20%	-11%
